TDP1 inh = TDP1 (human) enzyme inhibition; Q9NUW8; recombinant TDP1, AlphaScreen DNA substrate cleavage; Potency, µM (top dose mostly 130 µM), for the others: top-dose activity change, negative = inhibition, most hits filed as inhibitors; 350,000 compounds, 0.28% hits; note: nearly all actives have a fitted effect of over 40% in size
Target sequence (Q9NUW8 whole entry, looked up): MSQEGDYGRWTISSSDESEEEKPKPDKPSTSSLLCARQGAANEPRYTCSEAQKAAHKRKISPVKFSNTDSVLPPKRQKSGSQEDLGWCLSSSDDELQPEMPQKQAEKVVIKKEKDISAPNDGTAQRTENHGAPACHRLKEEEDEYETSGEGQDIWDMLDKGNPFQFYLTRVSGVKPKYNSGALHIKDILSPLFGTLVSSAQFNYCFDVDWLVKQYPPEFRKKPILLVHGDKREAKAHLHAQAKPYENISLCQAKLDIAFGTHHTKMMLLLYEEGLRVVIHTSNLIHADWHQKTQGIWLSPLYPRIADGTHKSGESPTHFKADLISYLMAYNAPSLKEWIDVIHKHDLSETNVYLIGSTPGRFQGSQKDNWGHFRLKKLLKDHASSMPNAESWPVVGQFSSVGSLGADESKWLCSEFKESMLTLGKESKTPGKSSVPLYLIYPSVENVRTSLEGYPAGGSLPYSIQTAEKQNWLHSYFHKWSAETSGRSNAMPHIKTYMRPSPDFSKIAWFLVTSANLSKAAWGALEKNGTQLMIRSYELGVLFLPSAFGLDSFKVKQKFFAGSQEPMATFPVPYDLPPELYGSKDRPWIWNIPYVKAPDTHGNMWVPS
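E. coli-derived human Tdp1, 1 nM final. Cpd preinc 15 min RT; substrate 15 nM final, 5 min RT; AS bead mix 10 ug/ml final, 10 min RT. Signal loss = tyrosine-FITC cleavage. No-enzyme wells = max signal.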
TDP1 cell noCPT = qHTS for Inhibitors of human tyrosyl-DNA phosphodiesterase 1 (TDP1): qHTS in cells in absence of CPT. 420,000 compounds, 15% hits. DT40 Tdp1-/- hTDP1 cells, no CPT, ATP luminescence, 48 h. Potency, µM (doses to about 46.2 µM), without a hit: top-dose activity change, negative = growth inhibition, usual class: inhibitors. AID 686978, 2013; note: nearly all actives have a fitted effect of over 55% in size
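DT40 Tdp1-/-;hTDP1 cells, no CPT (DMSO vehicle only), 400 cells/well; compounds pin-transferred; ≥48 hr, 37 °C; CellTiter-Glo 30 min RT dark, luminescence read.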
VP16 counter = inhibits Gal4-VP16 luciferase reporter, ROR gamma counter-screen; Drosophila S2 Gal4-VP16 UAS-luciferase, luminescence, 20 h; Potency, µM (titrated, usually from 53.6 µM), for inactives: top-dose activity, negative = inhibition, hits mostly inhibitors; 310,000 compounds, 3.5% hits;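 note: Gal4-VP16 expression switched on by copper sulfate through the metallothionein promoter; nearly all actives have a fitted effect of over 50% in size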
TDP1 cell CPT = growth inhibition of DT40 Tdp1-/-;hTDP1 cells with camptothecin (screen for TDP1 inhibitors). AID 686979. Potency, µM (titrated, usually from 46.2 µM), without a hit: at the top dose activity change, negative = growth inhibition, hits mostly inhibitors. 420,000 compounds, 12% hits. chicken DT40 Tdp1-/-;hTDP1 cells + 20 nM CPT, ATP luminescence, 48 h; note: nearly all actives have a fitted effect of over 55% in size
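Chicken DT40 Tdp1-/- cells complemented with human TDP1, 400 cells/well, exposed to compounds plus 20 nM camptothecin for at least 48 h at 37 C; viability read as ATP content by CellTiter-Glo luminescence.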
RORgamma inh = inhibitors of mouse ROR gamma transcriptional activity | P51450 | Drosophila S2 Gal4-RORgamma UAS-luciferase reporter, 20 h | Potency, µM (titrated, usually from 53.6 µM), inactives show top-dose activity change, negative = inhibition, actives largely listed as inhibitors | 310,000 compounds, 5.4% hits | AID 2551; note: nearly all actives have a fitted effect of over 60% in size
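Schneider cells (Drosophila), stable Gal4 DBD–ROR gamma + UAS-luc; 1 hr cmpd preincubation; Cu2+ induction 700 uM final; 20 hr ambient; luminescence.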
The depositor's hits bear a star; u = inconclusive; x = no result shown; [ ] = remark or other dose. Only some compounds are listed: those with a hit (about 19% of all), similar ones and a draw of the others. Calls come from the whole dose curve; as a rule, active = well fitted curve in the direction sought with a large enough effect; inconclusive = small, poorly fitted or top-dose-only effect, or another doubt; inactive = no such curve, though single readings can be large; an effect the other way counts as inactive or inconclusive. % is set by controls: 0 for no effect and ±100 for the full control effect; potency is the fitted concentration of half-maximal effect.

SMILES | TDP1 inh | TDP1 cell noCPT | VP16 counter | TDP1 cell CPT | RORgamma inh
C[N+]1(CC(=O)c2cccc([N+](=O)[O-])c2)CCOCC1 | x | 0% | x | -5% | x
CC(C)(C)[C@@H]1C=C(C(=O)O)[C@H](c2ccc(Cl)cc2)N1S(=O)(=O)c1ccccc1 | 3% | 8% | x | -1% | x
O=C(COc1ccc(S(=O)(=O)NC2CCCC2)cc1)N1CCCCC1 | 2% | 6% | -6% | 13% | 4%
COCCOC(=O)C1=C(N)OC2=C(C(=O)CC(C)(C)C2)C1c1ccncc1 (configuration not stated) | 6% | -6% | 1% | -10% | -7%
CC(=O)c1cccc(Nc2cc(C)nc3ccccc23)c1 | -5% | -16% | 0% | u | -4%
O=C(NCc1ccco1)C1CC(c2ccc(F)cc2)=NO1 (configuration not stated) | 5% | -5% | 19% | 1% | 13%
Cc1cccc(OCCn2cnc(Cl)c2Cl)c1 | -1% | -16% | 0% | -28% | 18%
Cc1ccc2oc(-c3cccc(N)c3)nc2c1 | 5% | u | u | -1% | 11µM*
COc1ccc(NC(=O)CCn2c(=O)c3cccn3c3cccnc32)cc1Cl | 5% | -24% | x | 0% | x
CC1(C)CC2(CC(c3ccc(F)cc3)c3ccc(O)cc3O2)NC(=S)N1 (configuration not stated) | 4% | u | 2% | u | u
O=S(=O)(c1ccc(Cl)cc1)N1CCCC(c2nc(-c3ccc(F)cc3)no2)C1 (configuration not stated) | -3% | u | x | 15µM* | x
Cc1ccc2nc(-c3cccc(N)c3)[nH]c2c1 | -1%[56.1 µM] | u | 8.9µM* | 15µM* | 7.9µM*
N=c1c(C(=O)NCCN2CCOCC2)cc2c(=O)n3ccccc3nc2n1CCc1ccccc1 | 1% | 23µM* | 2% | u | -4%
Cc1ccc(OCC(=O)N(Cc2ccco2)C2CCS(=O)(=O)C2)cc1C (configuration not stated) | x | -27% | 8% | -7% | -5%
CC(C)NC1CCC(Nc2ccnc3cc(Cl)ccc23)CC1 (configuration not stated) | x | 9.2µM* | x | 6.5µM* | x
COc1ccc(-c2nnc(SCC(=O)c3ccc[nH]3)o2)cc1 | 2% | -22% | u | -18% | u
CC(C)[C@@H]1CC[C@@H](C)C[C@H]1OC(=O)c1ccccc1O | x | -1% | x | 7% | x
COc1ccc(NCC(=O)Nc2ccc(C#N)cc2)cc1Cl | 2% | u | -13% | u | 24%
CCOc1ccc(CCNC(=O)CN2C(=O)COc3ccc(S(=O)(=O)N4CCCCCC4)cc32)cc1 | -1% | x | x | x | x
COCCn1c(C)cc(C(=O)COC(=O)Cc2n[nH]c(=O)c3ccccc23)c1C | 9% | 21µM* | x | u | x
O=C1/C(=C/c2cccnc2)SC(=S)N1c1ccc(O)cc1 | x | u | 0% | -24% | 0%
COc1cc(OC)c2ccc(=O)oc2c1C(CC(=O)N1CCN(c2ccccc2)CC1)c1ccc2c(c1)OCO2 (configuration not stated) | 4% | u | -13% | u | 8%
Cc1cc(CNC(=O)C(C)n2cc([N+](=O)[O-])cn2)c2ccccc2n1 (configuration not stated) | 5% | 21µM* | -12% | u | -1%
CS(=O)(=O)N1CCc2cc(-c3csc(NC(=O)Cc4ccccc4)n3)ccc21 | 0% | u | -9% | u | u
N=c1ccn(Cc2cccc(Cl)c2)cc1 | -3% | 2.1µM* | u | 2.6µM* | 0%
SMILES | TDP1 inh | TDP1 cell noCPT | VP16 counter | TDP1 cell CPT | RORgamma inh
CCC(=O)OC1(C(C)=O)CCC2C3CCC4=CC(=O)CCC4(C)C3CCC21C (configuration not stated) | x | 23µM* | x | -98% | x
O=C(c1ccc(Cl)c([N+](=O)[O-])c1)N(Cc1ccc(Cl)cc1)C1CCS(=O)(=O)C1 (configuration not stated) | 2% | 23µM* | 1% | u | 35%
CN(C(=O)COC(=O)/C=C/c1cccc([N+](=O)[O-])c1)C1CCS(=O)(=O)C1 (configuration not stated) | 3% | 0% | 4% | -12% | -12%
O=C(CCC1CCCN(C(=O)COc2ccccc2)C1)N1CCN(c2ccccn2)CC1 (configuration not stated) | -3% | -23% | -9% | u | -29%
O=C(NNc1c2ccccc2nc2ccccc12)c1cccc(O)c1 | 11% | 12µM* | -27% | u | -7%
CC(=O)n1cc(N(C(=O)CCl)c2ccc(C)cc2)c2ccccc21 | 4% | 1.6µM* | u | 3.3µM* | 11µM*
COc1cccc(COCCN2CCN(S(=O)(=O)c3ccc(C)cc3)CCC2=O)c1 | 4% | u | -1% | u | 26%
O=C(N/N=C/c1ccccc1OCc1ccccc1Cl)c1cccnc1 | 4% | 23µM* | -6% | u | u
CC(C)(C)OC(=O)C[C@H]1C/C=C\C[C@H](CC(=O)N(CCO)Cc2ccccc2)C(=O)NC[C@H](c2ccccc2)OC1=O | -2% | u | x | 16µM* | x
CCOc1ccc(NC(=O)c2sc3nc4n(c(=O)c3c2C)CCCC4)cc1 | 12% | 13µM* | x | 21µM* | x
O=C(CCCN1C(=O)/C(=C/c2ccccc2Cl)SC1=S)N1CCOCC1 | 11% | 16µM* | u | u | u
COc1ccc(C(CCN2CCOCC2)c2c(O)cc(OC)cc2OC)cc1 (configuration not stated) | 9% | u | 3% | u | -12%
COc1ccc(OC)c(NC(=O)COC(=O)COc2c(Cl)cc(Cl)c3ccc(C)nc23)c1 | x | -11% | x | -17% | x
COCCN(C(=S)Nc1ccc(C)c(C)c1)C(C)c1ccco1 (configuration not stated) | 4% | u | u | u | 4.5µM*
Cc1cc(NC(=O)CN2C(=O)/C(=C/c3cccc(Br)c3)SC2=S)no1 | 3% | u | 3% | -24% | -38%
Cc1ccc(C(=O)NNC(=O)CSc2nnc3c(n2)[nH]c2ccc(C)cc23)cc1 | 2% | 18µM* | 0% | u | 25%
CC1c2ccccc2SC(CCCN(C)C)c2ccccc21 (configuration not stated) | 4% | u | u | 16µM* | u
COc1ccccc1OCCSc1ncnc2nc[nH]c12 | 0% | u | 12% | u | 17%
CC1(C(=O)NCc2cccc(C(F)(F)F)c2)CCN1C1Cc2ccccc2C1 (configuration not stated) | x | 21µM* | x | u | x
O=C(NCCc1ccccc1)C(=O)NCC1OCCN1S(=O)(=O)c1ccccc1 (configuration not stated) | 4% | -24% | 0% | 5% | -13%
O=C(C1=NNCC1c1ccc(Cl)cc1)C1CO1 (configuration not stated) | -2% | u | 2% | 8.2µM* | -2%[10 µM]
CCN(Cc1ccccc1)S(=O)(=O)c1cc(C(=O)Nc2cc(Cl)cc(Cl)c2)ccc1F | 5% | 6.5µM* | x | 6.5µM* | x
O=C(Nc1ccc(S(=O)(=O)N2CCCCC2)cc1)C1CC(=O)N(Cc2ccccc2)C1 (configuration not stated) | -3% | -22% | x | -13% | x
Cc1nn(CCCC(=O)N2CCN(c3ccc(F)cc3)CC2)c(C)c1[N+](=O)[O-] | 1% | 21µM* | -3% | 16µM* | -42%
